Compound activity deposited in PubChem by National Center for Advancing Translational Sciences (NCATS).
Hits are enriched below; roughly 18% of the tested compounds scored in any of these assays.
TDP1 cell CPT – qHTS for Inhibitors of human tyrosyl-DNA phosphodiesterase 1 (TDP1): qHTS in cells in presence of CPT; chicken DT40 Tdp1-/-;hTDP1 cells + 20 nM CPT, ATP luminescence, 48 h; Potency, µM (highest dose often 46.2 µM), for the others: at the highest dose activity change, negative = growth inhibition, usual class: inhibitors; actives 12% (n = 420,000); also: potency is read from the fitted curve at half-maximal effect; % is scaled to controls: 0 for no effect and ±100 for the full control effect; nearly all actives have a fitted effect of over 55% in size
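Chicken DT40 Tdp1-/- cells stably complemented with human TDP1 were seeded at 400 cells/well in medium containing 20 nM camptothecin, exposed to pin-transferred compounds, and grown at 37 °C for at least 48 hr. Viability was read as ATP luminescence.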
TGFb SMAD3 inh – qHTS for Inhibitors of TGF-b. actives 1.2% (n = 410,000). Potency, µM (series often up to 46.1 µM), for the others: top-dose activity, negative = inhibition, usual class: inhibitors. HepG2 CAGA-GFP TGF-b/SMAD3 reporter, GFP fluorescence, 18 h; TGF-beta stimulated, 500 pg/mL final; also: potency is read from the fitted curve at half-maximal effect; % is scaled to controls: 0 for no effect and ±100 for the full control effect; nearly all actives have a fitted effect of over 65% in size
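Inhibition of TGF-beta-driven CAGA-GFP reporter expression in HEPG2 cells is measured by cellular GFP fluorescence after 18 h stimulation with 500 pg/mL recombinant TGF-beta in 1% FBS medium at 37 degrees C.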
TDP1 block – qHTS Assay for Inhibitors of Tyrosyl-DNA Phosphodiesterase (TDP1). Tyrosyl-DNA phosphodiesterase 1 (Homo sapiens), Q9NUW8. actives 0.28% (n = 350,000). recombinant TDP1, AlphaScreen DNA substrate cleavage. Potency, µM (highest dose often 130 µM), without a hit: at the top dose activity change, negative = inhibition, most hits filed as inhibitors; also: potency is read from the fitted curve at half-maximal effect; % is scaled to controls: 0 for no effect and ±100 for the full control effect; nearly all actives have a fitted effect of over 40% in size
Target sequence (Q9NUW8 whole entry, looked up): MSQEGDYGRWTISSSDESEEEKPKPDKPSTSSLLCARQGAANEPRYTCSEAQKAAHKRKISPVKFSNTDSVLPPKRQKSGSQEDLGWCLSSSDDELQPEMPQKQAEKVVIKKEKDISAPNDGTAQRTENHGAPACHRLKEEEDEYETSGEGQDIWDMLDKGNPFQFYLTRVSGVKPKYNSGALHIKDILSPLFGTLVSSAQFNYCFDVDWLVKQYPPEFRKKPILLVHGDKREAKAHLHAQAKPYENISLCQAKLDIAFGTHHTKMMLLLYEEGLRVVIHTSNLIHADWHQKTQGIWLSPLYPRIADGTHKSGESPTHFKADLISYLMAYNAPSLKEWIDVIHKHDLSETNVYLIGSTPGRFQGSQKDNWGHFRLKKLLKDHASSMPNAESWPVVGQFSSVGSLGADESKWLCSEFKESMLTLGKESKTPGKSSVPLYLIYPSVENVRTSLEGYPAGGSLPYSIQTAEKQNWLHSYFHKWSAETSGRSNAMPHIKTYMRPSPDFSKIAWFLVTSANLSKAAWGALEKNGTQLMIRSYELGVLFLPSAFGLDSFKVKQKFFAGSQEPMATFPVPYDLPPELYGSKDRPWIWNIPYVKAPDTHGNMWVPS
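Here, a 5' biotin and 3' phosphotyrosine-FITC DNA oligonucleotide reports Tdp1 activity: intact substrate bridges AlphaScreen beads, while cleavage leaves a 3' phosphate and drops signal. All incubations at room temperature.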
DT40 TDP1 no CPT – qHTS for Inhibitors of human tyrosyl-DNA phosphodiesterase 1 (TDP1): qHTS in cells in absence of CPT | DT40 Tdp1-/- hTDP1 cells, no CPT, ATP luminescence, 48 h | Potency, µM (highest dose often 46.2 µM), for inactives: at the highest dose activity change, negative = growth inhibition, actives largely listed as inhibitors | actives 15% (n = 420,000); also: potency is read from the fitted curve at half-maximal effect; % is scaled to controls: 0 for no effect and ±100 for the full control effect; nearly all actives have a fitted effect of over 55% in size
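Readout: luminescence from CellTiter-Glo after 30 min in the dark at RT. Cells: DT40 Tdp1-/- with stable hTDP1, 400/well. Exposure: compounds alone, ≥48 hr, 37 °C.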
HepG2 tox – qHTS for Inhibitors of TGF-b: Cytotox Counterscreen. HepG2 CAGA-GFP viability, ATP luminescence, 18 h. Potency, µM (top dose mostly 46.1 µM), for the others: at the highest dose activity change, negative = cytotoxicity, actives largely listed as cytotoxic. actives 0.76% (n = 410,000). AID 588856, 2011; also: potency is read from the fitted curve at half-maximal effect
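HepG2 CAGA-GFP cells (1000/well, DMEM with 1% FBS) received compound, then TGF-beta at 500 pg/mL final, and were incubated 18 hours at 37 degrees C. Viability was read by CellTiter-Glo luminescence. Media-only wells were set as complete cell-killing and DMSO as no toxicity.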
IL1B secr inh – qHTS for Inhibitors of Inflammasome Signaling: IL-1-beta AlphaLISA Primary Screen | actives 4.7% (n = 360,000) | THP-1 LPS/ATP IL-1B secretion, AlphaLISA, 16 h; hits give low values | activity change, % at 57.5 µM | AID 743279, 2014; in the data active = activity change below about -50%; inconclusive = mostly about -30% to -49%; also: % is scaled to controls: 0 for no effect and ±100 for the full control effect
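Secreted IL-1B measured by AlphaLISA bead assay after 16 h compound exposure of THP-1 cells; compounds (final up to 57.5 uM) added 1 h before LPS (250 ng/mL) and ATP (1.25 mM) stimulation; lower signal means less secretion.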
* = called active by the depositor; i = inactive; ? = inconclusive; · = not tested or not shown; [ ] = dose if it differs, or a comment. Unless noted, calls follow the shape of the dose curve; as a rule, active = well fitted curve in the direction sought with a large enough effect; inconclusive = small, poorly fitted or top-dose-only effect, or another doubt; inactive = no such curve, though single readings can be large; an effect the other way counts as inactive or inconclusive.

SMILES | TDP1 cell CPT | TGFb SMAD3 inh | TDP1 block | DT40 TDP1 no CPT | HepG2 tox | IL1B secr inh
CN(CCC(=O)Nc1ccc(Br)cc1)Cc1ccccc1 | ? | 1% | 2% | ? | -5% | -62*
CCOc1ccccc1OCCCC(=O)Nc1nc2ccccc2[nH]1 | -3% | -31% | 3% | -14% | 0% | -2
Cc1ccc(/C=C2\SC(=S)N(C3CCS(=O)(=O)C3)C2=O)cc1 (centres undefined) | ? | 6% | 0% | 15µM* | 0% | -24
Cn1c(=O)c2c(nc(N3CCOCC3)n2Cc2c(F)cccc2Cl)n(C)c1=O | 21µM* | 1% | 5% | 23µM* | -2% | 6
COc1ccc(Cl)cc1Nc1nc(C)nc2c1oc1ccccc12 | ? | 10% | · | -22% | 2% | 19
O=C(NCc1ccccn1)/C(=N/O)c1ccccc1 | 15µM* | ? | -2% | 15µM* | -3% | 12
COc1cc(C2C(C(=O)c3ccc(C)o3)=C(O)C(=O)N2CCN2CCOCC2)ccc1OCCC(C)C (centres undefined) | -3% | 4% | 8% | -18% | -6% | i
COc1ccc(N2CCN(C(=O)c3ccc4c(=O)n(Cc5ccc6c(c5)OCO6)c(=O)[nH]c4c3)CC2)cc1 | -6% | 3% | -2% | 6% | -48% | 24
COc1cccc(-c2cc(C(F)(F)F)n3ncc(C(=O)OC(C)C)c3n2)c1 | -16% | -14% | -1% | -9% | -5% | ·
O=C1CCC[C@@H]2CC(Nc3ccccc3)C[C@@H]3CCN1[C@H]23 (some centres undefined) | ? | -15% | · | -19% | 9% | ·
O=C(CCNC(=O)c1ccccc1Cl)NCC(c1ccc(F)cc1)N1CCOCC1 (centres undefined) | 2% | -2% | -12% | -1% | -12% | 7
CCN(C(=O)COC(=O)CCC(=O)c1ccc(Cl)cc1)c1c(N)n(Cc2ccccc2)c(=O)[nH]c1=O | 18µM* | -11% | · | 23µM* | -6% | -7
CCN(CC(=O)NCc1cccs1)C(=O)c1cccc(S(=O)(=O)NCc2ccccc2)c1 | -13% | -17% | -3% | -21% | 2% | -12
Cc1nc(Nc2ccc(O)cc2)c2c3c(sc2n1)CCCC3 | ? | -5% | 4% | ? | -28% | 14
COC(=O)c1ccc(NC(=O)CSc2nc3ccc(OC)cc3[nH]2)cc1 | 23µM* | 0% | · | 23µM* | -16% | ·
CC1(C)C2CCC1(C)C(NC(=O)COC(=O)c1ccc(S(C)(=O)=O)c([N+](=O)[O-])c1)C2 (centres undefined) | 5µM* | 5µM* | 0% | 5.6µM* | 6.3µM* | ·
O=C(Nc1ccccc1N1CCCC1)C1=COCCO1 | -11% | 0% | 4% | 5% | 18% | 8
O=S(=O)(c1ccccc1F)N1CCN(c2nc(-c3cccs3)nc3ccccc23)CC1 | ? | -14% | 1% | 11µM* | -28% | ·
COc1ccc(C(=O)c2[nH]c(N)c(C(=O)NCCc3c[nH]c4ccccc34)c2-c2ccc(Cl)c(F)c2)cc1 | ? | · | · | 18µM* | · | -17
O=C(N/N=C(\Cc1ncc[nH]1)c1ccccc1)c1ccccc1 | · | · | 0% | · | · | ·
COc1ccc(NC(=O)C(=O)NCCc2csc3nc(-c4ccccc4C)nn23)cc1 | ? | -6% | 4% | ? | -19% | ·
CCCCCC(=O)Nc1nc2ccccc2[nH]1 | 9.2µM* | 14% | 1% | 8.2µM* | -2% | 13
c1ccc(-c2csc3ncnc(-n4cnc5ccccc54)c23)cc1 | ? | 3% | 2% | ? | -11% | -11
O=C(N/N=C/c1cccnc1)c1cccc(Br)c1 | -12% | 7% | 3% | 0% | -2% | 7
COc1ccc(NC(=O)CCC(=O)NCc2ccco2)c([N+](=O)[O-])c1 | -14% | 4% | · | 4% | 11% | -3
SMILES | TDP1 cell CPT | TGFb SMAD3 inh | TDP1 block | DT40 TDP1 no CPT | HepG2 tox | IL1B secr inh
Cc1ccccc1N1C(=O)C2C3CC(=O)C(c4ccccc43)C2C1=O (centres undefined) | -14% | -2% | 2% | -26% | -85% | 19
COc1ccc(CC2=C(O)c3ccccc3C(=O)C2=O)cc1 | -19% | -12% | 6% | -9% | -2% | 14
COc1ccc(Cn2c(CCC(=O)Nc3ccccc3)nc3cccnc32)cc1 | 3% | -6% | 0% | -22% | -22% | -2
COc1ccc(F)cc1NC(=O)C1CCN(c2nc(-c3ccc(OC)c(OC)c3)no2)CC1 | 4.6µM* | 19% | 9% | 16µM* | -15% | ·
COCOc1cccc(CN2CCC2(C)C(=O)NCCNC(C)=O)c1 (centres undefined) | 2% | -11% | · | 24% | -4% | 22
Cc1ccccc1-c1nc(CN2CCC(C(=O)NCCC3=CCCCC3)CC2)c(C)o1 | 18µM* | 9% | 7% | 18µM* | -16% | -61*
CCOC(=O)c1cc(-c2ccccc2)n(CCCC(=O)Nc2ccc(C(C)C)cc2)c1C | ? | ? | 6% | 21µM* | -28% | ·
CC[C@]1(C(=O)OC)[C@H]2C(=O)N(C)C(=O)[C@H]2[C@H]2CN=C(SCc3ccc(Cl)cc3)N21 | ? | -11% | 1%[56.1 µM] | ? | -27% | 0
COc1ccc(Br)cc1C(=O)Nc1ccccc1-c1ccccc1 | ? | -33% | -7% | 29µM* | -12% | 42
CC[C@@H](c1ccccc1)n1c(=O)n2n(c1=O)[C@H]1[C@H](O)[C@H]3O[C@@H]3/C(=N/OCC(C)C)[C@@H]1CC2 | · | · | 2%[21 µM] | · | · | ·
OC1(c2cccnc2)CCN(Cc2ccc3c(c2)CN(Cc2ccc(F)c(F)c2)CCO3)CC1 | -6%[9.04 µM] | · | · | 12µM* | · | ·
O=C(CCN1CCOCC1)c1ccc(Cl)cc1 | 2.9µM* | -1% | -5% | 2.6µM* | 0% | -24
Cc1ccc(CNC(=O)Cn2cc(S(=O)(=O)Cc3ccccc3F)c3ccccc32)cc1 | 15µM* | ? | 4% | ? | -51% | ·
CC1=NN(C(=O)c2ccc(Cn3nc(C)cc3C)o2)C(O)(C(F)(F)F)C1 (centres undefined) | 1.3µM* | -5% | 3% | 2.5µM* | -8% | -5
